Assay outcomes as filed in PubChem BioAssay.
Sampled rows, rich in hits. Any-hit rate of the full collection: about 1.5%.
LANA-H2A inh – blockers of LANA interaction with H2A/H2B – biochemical, FP readout, HTS, primary screen. cell-free LANA-H2A/H2B peptide, fluorescence polarization. AID 2629, 2010. 0.6% of 320,000 active. Protein LANA1 (Human herpesvirus 8 type P (isolate GK18)), Q9QR71. inhibition, % (no concentration beside the values); in the data active = inhibition mostly above about 10%, no sharp cut-off; inactive = mostly below about 6.7%
eLon inh – inhibitors of E. coli Lon protease, primary screen, biochemical, fluorescence polarization. P0A9M0. purified E. coli Lon protease. inhibition, % at 7.94 µM. 0.42% of 360,000 active. AID 602123, 2011; in the data active = inhibition above about 13%, passing the limit was not always enough
Target sequence (P0A9M0 whole entry, looked up): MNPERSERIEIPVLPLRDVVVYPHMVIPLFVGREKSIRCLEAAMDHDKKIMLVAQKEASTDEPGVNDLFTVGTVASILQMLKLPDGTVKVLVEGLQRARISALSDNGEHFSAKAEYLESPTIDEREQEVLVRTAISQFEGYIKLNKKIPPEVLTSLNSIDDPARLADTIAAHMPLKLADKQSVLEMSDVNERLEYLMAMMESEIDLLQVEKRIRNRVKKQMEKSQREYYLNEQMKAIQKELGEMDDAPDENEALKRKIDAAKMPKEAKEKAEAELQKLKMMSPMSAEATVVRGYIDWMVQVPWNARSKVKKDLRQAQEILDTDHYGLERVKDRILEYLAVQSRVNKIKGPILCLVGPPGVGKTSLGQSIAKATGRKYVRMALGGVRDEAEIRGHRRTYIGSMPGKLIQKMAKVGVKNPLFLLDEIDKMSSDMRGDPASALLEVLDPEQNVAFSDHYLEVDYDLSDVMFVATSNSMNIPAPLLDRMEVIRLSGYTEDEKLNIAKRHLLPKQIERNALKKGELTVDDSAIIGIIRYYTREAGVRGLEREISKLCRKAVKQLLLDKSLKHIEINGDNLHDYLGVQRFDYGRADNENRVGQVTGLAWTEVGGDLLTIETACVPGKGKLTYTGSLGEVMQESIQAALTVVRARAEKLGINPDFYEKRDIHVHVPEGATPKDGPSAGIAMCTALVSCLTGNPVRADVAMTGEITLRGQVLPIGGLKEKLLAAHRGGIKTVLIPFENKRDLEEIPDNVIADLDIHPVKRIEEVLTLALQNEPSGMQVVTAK
EBV gp42 block – Epstein-Barr virus gp42 inhibitors, primary screen, biochemical, uHTS, fluorescence polarization; Glycoprotein 42 (Epstein-Barr virus (strain AG876)), Q1HVG2; Fluorescence polarization binding assay, mP read-out; inhibition, % (tested at 21.74 µM); 0.42% of 220,000 active; AID 1085, 2008; in the data active = inhibition above about 50%
GLD-1 RNA inh – GLD-1/TGE RNA complex disruptors, primary screen, biochemical, fluorescence polarization. Female germline-specific tumor suppressor gld-1 (Caenorhabditis elegans), Q17339. purified GLD-1 + fluorescein TGE RNA. inhibition, % at 5.96 µM. 0.44% of 320,000 active. AID 2280, 2010;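 active = percent inhibition above a per-plate cutoff, the plate mean of test compounds plus 3 SD, cut at about 30% in these data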
LANA DNA inh – inhibitors of KSHV C-LANA binding to DNA, primary screen, biochemical, fluorescence polarization, FAM-LBS DNA, MBP-C-LANA, single point; Kaposi's sarcoma herpesvirus LANA C-terminal domain (residues 932-1162) DNA binding; inhibition, % at 9 µM; 0.078% of 340,000 active; AID 504423, 2011;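 active = highest replicate inhibition at or above 60% at 9 µM, even if other replicates fall short; inactive = all replicates below 60% inhibition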
Keap1 Nrf2 FP – Keap1-Nrf2 protein-protein interaction inhibitors, primary screen, biochemical, fluorescence polarization, single point | Kelch-like ECH-associated protein 1 (Homo sapiens), Q14145 | Keap1 Kelch-Nrf2 peptide fluorescence polarization, 1536-well | 0.15% of 340,000 active | inhibition, % at 9.4 µM; in the data active = inhibition above about 12%;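 also: human Keap1 Kelch domain with fluorescein labeled Nrf2 9mer peptide probe; higher means more block of Keap1 binding to Nrf2 peptide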
Hits are given with their value; – = inactive; ? = inconclusive; · = no result given; + = active, no number; ! = not active in a repeat.

SMILES	LANA-H2A inh	eLon inh	EBV gp42 block	GLD-1 RNA inh	LANA DNA inh	Keap1 Nrf2 FP
CC(C)CNC(=O)c1ccc(-c2ccc(F)c(F)c2)c2ccoc12	·	–	·	·	·	·
CCOC(=O)c1c(/N=C/c2ccccc2O)sc2c1CCC2	–	–	–	–	–	–
CC1(OC(=O)c2cccs2)C(=O)C=C2C=C(c3ccsc3)OC=C2C1=O (stereo unspecified)	–	·	·	–	·	·
NC(=S)NN=Cc1ccc(-c2ccc(S(=O)(=O)Nc3ncccn3)cc2)o1	·	–	·	–	73	?
CC1=C(C(=O)Nc2ccccc2C(=O)NC2CCCCC2)SCCO1	–	–	·	–	–	–
O=C(Nc1ccc(S(=O)(=O)Nc2nccs2)cc1)c1ccc(=O)[nH]c1	–	–	–	–	–	–
CCc1nc2ccc(C(=O)Nc3ccc(C(=O)N(C)C)cc3)cn2c1N(C)CCCc1ccccc1	·	–	·	·	·	·
Cc1ccn2nc(C(=O)OCC(=O)N(CC(C)C)C3CCS(=O)(=O)C3)nc2n1 (stereo unspecified)	80	–	·	–	–	–
COc1ccc2[nH]c(=O)c(CN(CCc3ccccc3)C(C)=O)cc2c1	–	–	–	–	–	–
CS(=O)(=O)N1N=C(c2ccccc2)CC1c1ccc2c(c1)OCO2 (stereo unspecified)	–	–	91	–	–	–
CC1(c2nnnn2-c2ccc3c(c2)OCCO3)CCC(=O)N1CCc1ccccc1F (stereo unspecified)	·	–	·	·	·	·
CCOc1ccc(Nc2nc(NCCN3CCOCC3)nc(OC)n2)cc1	–	–	–	–	–	–
Cc1ccc(Nc2nnc(SCC(=O)c3c(N)n(C4CC4)c(=O)[nH]c3=O)s2)cc1C	+	–	·	–	–	–
NC(=O)Cn1c(O)c(N=NC(=O)CNC(=O)/C=C/c2ccccc2)c2ccccc21	23.2	–	·	–	–	–
CC(OC(=O)c1cc(S(=O)(=O)N2CCOCC2)ccc1F)C(=O)NC1CCCC1 (stereo unspecified)	25	–	·	–	–	–
CCN(CC(=O)Nc1ccc(N2CCOCC2)cc1)C(=O)COc1ccccc1OC	10	–	–	–	–	–
O=C(CCc1ccccc1)NNC(=O)c1cccc(F)c1	–	–	–	–	–	–
CCOC(=O)C1C(=O)C=C(/C=C/c2ccc(N(C)C)cc2)CC1c1ccccc1 (stereo unspecified)	–	–	103	–	–	–
CCOC(=O)N1CCC(NC(=O)CCN2C(=O)C3C4C=CC(C4)C3C2=O)CC1 (stereo unspecified)	–	–	–	–	–	–
Cc1ccc(CNc2ncc(-c3ccc4c(c3)OCO4)n2C)cc1	–	–	–	–	–	–
C[C@]12CC[C@@H]3c4ccc(O)cc4CC[C@H]3[C@@H]1CCC2=O	40!	–	–	–	–	–
CC(=O)c1ccc(CCCCCCCCCC(=O)O)s1	2.8	–	–	–	–	–
Cc1c(C(=O)c2ccc(F)cc2F)c2ccccn2c1CCC#N	–	–	·	90	–	–
O=C(Nc1ccc(F)cc1)Nc1nnc(-c2ccncc2)s1	–	–	–	–	–	–
CCCc1cc(=O)[nH]c(SCC(=O)N2CCc3cc(OC)c(OC)cc3C2)n1	–	–	·	–	–	–
Cc1c(C(=O)c2ccc(F)cc2F)c2ccccn2c1CCc1ccccn1	·	–	·	·	·	·
CN1CCN(C2=Nc3ccccc3Oc3ccc(Cl)cc32)CC1	14	–	–	–	–	–
CCc1nc2ccc(C(=O)N3CCN(S(=O)(=O)CC)CC3)cn2c1N(CC)CCOC	·	–	·	·	·	·
